Screen size: about 310,000 compounds; about 2,200 (0.71%) showed an effect of 50% or more. The effect is printed as a negative number. The full list was thinned out, with strong results kept by preference.
biological target: human ether-à-go-go-related gene (hERG) potassium channel (human, UniProt Q12809); assay: primary screen, population patch clamp on CHO cells stably expressing hERG; higher = less effect of the substance
Sequence (Q12809 whole entry, looked up): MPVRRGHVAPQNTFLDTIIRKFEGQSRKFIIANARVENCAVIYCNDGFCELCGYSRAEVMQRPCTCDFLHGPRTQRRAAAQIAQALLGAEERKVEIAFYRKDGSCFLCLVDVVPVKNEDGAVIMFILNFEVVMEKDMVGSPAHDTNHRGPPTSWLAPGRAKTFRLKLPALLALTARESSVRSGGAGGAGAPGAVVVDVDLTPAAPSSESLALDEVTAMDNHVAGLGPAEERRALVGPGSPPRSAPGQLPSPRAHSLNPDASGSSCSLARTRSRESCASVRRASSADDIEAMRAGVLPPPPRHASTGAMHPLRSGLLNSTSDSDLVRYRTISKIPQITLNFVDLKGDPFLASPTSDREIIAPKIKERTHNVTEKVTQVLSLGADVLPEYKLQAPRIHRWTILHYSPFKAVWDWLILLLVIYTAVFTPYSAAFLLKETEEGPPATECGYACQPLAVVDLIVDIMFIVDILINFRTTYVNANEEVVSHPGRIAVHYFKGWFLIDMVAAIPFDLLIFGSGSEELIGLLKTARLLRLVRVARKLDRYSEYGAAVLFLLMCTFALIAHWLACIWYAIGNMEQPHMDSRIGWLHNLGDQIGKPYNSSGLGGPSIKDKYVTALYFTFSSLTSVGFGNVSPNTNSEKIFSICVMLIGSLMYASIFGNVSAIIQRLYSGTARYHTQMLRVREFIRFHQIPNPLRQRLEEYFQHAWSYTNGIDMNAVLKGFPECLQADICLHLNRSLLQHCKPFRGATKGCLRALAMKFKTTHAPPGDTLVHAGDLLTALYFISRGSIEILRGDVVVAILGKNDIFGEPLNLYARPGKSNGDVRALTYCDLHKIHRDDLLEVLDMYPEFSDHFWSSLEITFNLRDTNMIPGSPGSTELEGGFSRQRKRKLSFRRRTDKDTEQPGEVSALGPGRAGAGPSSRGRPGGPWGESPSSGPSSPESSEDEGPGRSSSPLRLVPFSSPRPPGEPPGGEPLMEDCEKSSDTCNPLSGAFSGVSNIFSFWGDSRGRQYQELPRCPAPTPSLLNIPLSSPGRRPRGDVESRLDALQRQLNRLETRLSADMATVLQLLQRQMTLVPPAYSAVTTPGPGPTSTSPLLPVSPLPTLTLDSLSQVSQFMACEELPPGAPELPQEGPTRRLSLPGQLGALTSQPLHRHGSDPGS

Compound | hERG current change (%, negative = inhibition) at 1uM
CCc1cc2c(=O)n(Cc3ccco3)c(SCC(=O)NC3CCS(=O)(=O)C3)nc2s1 (stereo not shown) | -29.7%
CCc1nn(CC(=O)NCCCN2CCc3ccccc3C2)c(=O)c2cc3sccc3n12 | -53.8%
COc1ccc(CCNC(=O)c2cc([N+](=O)[O-])ccc2N2CCOCC2)cc1 | 1.7%
CNc1ncc(-c2nnnn2-c2ccccc2)c(-c2ccccc2)n1 | 8.07%
Cc1ccc2[nH]c(=O)c(CN(CCCN(C)C)C(=O)Nc3ccc(F)cc3)cc2c1 | -37%
CCOC(=O)c1cnc2ccccc2c1NCCc1ccc(OC)c(OC)c1 | -72%
O=C(Nc1ccc2c(c1)OCO2)C1CCN(C(=O)c2ccc(Cl)cc2)CC1 | -59.6%
O=[N+]([O-])c1ccc(N2CCN(C(=S)Nc3ccccc3)CC2)cc1 | 5.2%
CCOCCCn1c(=NC(=O)c2cccs2)c(C#N)cc2c(=O)n3cccc(C)c3nc21 | -53.9%
CNC(=O)c1[nH]cnc1C(=O)N[C@@H](CCCCNC(=O)OC(C)(C)C)C(=O)OC(C)(C)C | 13.6%
CN(C)C(=S)NC(=NCc1ccc([N+](=O)[O-])cc1)c1ccccc1 | -60.3%
Cc1ccc(CN2C(=O)CSC2c2ccc(F)cc2)cc1 (stereo not shown) | 12.2%
C[C@](N)(CCP(=O)(O)O)C(=O)O.Cl | -5.32%
CCOC(=O)C1(CCOc2ccccc2)CCN(Cc2ccc(O)c(OC)c2)CC1 | -69.9%
CCCC(=O)Nc1ccc(NC(=O)c2ccccc2F)cn1 | 11.2%
COc1ccc(C2CC(=O)C(C=NCCN3CCN(C(=S)Nc4ccccc4)CC3)=C(O)C2)cc1OC (stereo not shown) | 1.75%
Cc1ccc(S(=O)(=O)N2CCN(c3nc(CN4CCCC4)nc4sc(C)c(C)c34)CC2)cc1 | -48.8%
O=C(Cc1ccc([N+](=O)[O-])cc1)Nc1ccc2c(c1)CCC2 | 10.4%
CCC(C)(C(=O)NC1CCCCC1)N(C)C(=O)c1ccccn1 (stereo not shown) | 4.4%
CC1(C)OC(=O)C(=CNc2ccccc2)C(=O)O1 | 2.21%
COc1cc(CCC(=O)OCC(=O)Nc2ccc(C)cc2Cl)cc(OC)c1OC | 15.1%
CN(CC(=O)NCc1ccc(F)cc1)Cc1ccc(Br)cc1 | 2.94%
CCOC(=O)C1(Cc2cccc(OC)c2)CCN(Cc2cc(OC)ccc2OC)CC1 | -7.48%
O=C(CSc1nncn1-c1ccccc1)Nc1cc(Cl)cc(Cl)c1 | 5.88%
O=C(CN1CCN(Cc2ccccc2)CC1)N=Nc1c(O)[nH]c2ccccc12 | -37.6%

Compound | hERG current change (%, negative = inhibition) at 1uM
O=C1NC(=O)C(CCc2ccncc2)(CCc2ccncc2)C(=O)N1C1CCCCC1 | -69.7%
Cc1ccc(N2CC(C(=O)N3CCC4(CC3)CC(=O)c3ccccc3O4)CC2=O)cc1 (stereo not shown) | -47.4%
COc1ccccc1C(=O)C1CCCN(Cc2ccc(Oc3ncccn3)cc2)C1 (stereo not shown) | -0.388%
NS(=O)(=O)c1ccc(CCNC(=O)CNC(=O)c2ccccc2F)cc1 | 11.3%
Nc1nonc1-n1nnc(C(=O)N/N=C/c2ccccc2Cl)c1-c1ccccc1 | 18.9%
O=C(CCSc1ccccc1)OCn1nnc2ccccc2c1=O | 13.7%
COc1ccc(S(=O)(=O)N2CCC(N3CCN(Cc4ccccc4)CC3)CC2)cc1.O=C(O)C(=O)O | -14.4%
CCOC(=O)CNc1c(-c2ccc(OC)cc2)nc2ccc(Cl)cn12 | -68.4%
Cc1ccc(C(=O)CN2C(=O)NC3(CCOc4ccccc43)C2=O)s1 (stereo not shown) | 2.46%
O=C(Nc1cc(Br)ccc1O)C1CC(c2ccccc2Cl)=NO1 (stereo not shown) | 18.5%
O=c1ccc(-c2nc3ccccc3n2Cc2ccccc2Cl)c[nH]1 | 4.18%
NC(=O)c1sc2nc(N3CCCCC3)c3c(c2c1N)CCCC3 | 4.86%
Nc1[nH]c(=O)nc(Nc2ccccc2)c1N=O | 8.79%
Cc1cc2cc3c(cc2nc1SCC(=O)N1c2ccccc2CC1C)OCO3 (stereo not shown) | 5.76%
CCN(CC)S(=O)(=O)c1ccc(C(=O)Nc2c3c(nn2C(C)(C)C)CS(=O)(=O)C3)cc1 | 5.04%
O=C(CNS(=O)(=O)c1ccc(Br)s1)NCCc1ccc(Cl)cc1 | 16.1%
CN1CCN(C(=O)/C(=C/c2ccc(N(C)C)cc2)NC(=O)c2ccccc2)CC1 | 7.18%
COc1ccc(NC(=O)CN2CCN(CC(=O)Nc3ccc4c(c3)OCO4)CC2)cc1 | -85.9%
CC(C)[C@H](NS(=O)(=O)c1ccccc1)C(=O)OCn1nnc2ccccc2c1=O | 4.31%
Cc1cc(N2CCN(c3ccccc3)CC2)n2cc(-c3ccccc3)nc2n1 | -16.4%
CC1CC(C)CN(CCCNC(=O)Cn2cccc2C(=O)c2ccccc2)C1 (stereo not shown) | -25%
CN(C)CCN(C(=O)c1ccc2c(c1)OCCO2)c1nc2ccc(Cl)cc2s1.Cl | 10.8%
CCCn1c(SCC(=O)Nc2cccc(C(=O)OCC)c2)nnc1-c1ccoc1C | 5.88%
Cc1ccc2c(CN3CCN(Cc4ccccc4)CC3)cc(=O)oc2c1 | -84%
Cl.ClCCN1C2=NCCCN2c2ccccc21 | -1.36%

Compound | hERG current change (%, negative = inhibition) at 1uM
COC(=O)COc1ccc(NC(=O)C(c2ccccc2)c2ccccc2)cc1 | 6.63%
CCc1ccc(NC(=O)Nc2cc(C(=O)NCC3CCCO3)ccc2N2CC3CC(C2)c2cccc(=O)n2C3)cc1 (stereo not shown) | 11.3%
COc1ccc(OC)c(C(=O)c2coc3ccc(O)c(CN(C)C)c23)c1.Cl | 9.87%
OCC1(CCc2ccccc2)CCN(Cc2ccc3nsnc3c2)CC1 | -69.1%
Cl.Clc1ccc(OCCCCN2CCc3ccccc3C2)cc1 | -8.64%
CCCCNC(=O)C1CCC(CNS(=O)(=O)c2c(C)cc(C)cc2C)CC1 (stereo not shown) | -13.4%
COc1ccccc1NC(=O)c1ccc(COc2ccccc2Br)o1 | 13.8%
CCN1/C(=C/c2ccc3ccccc3[n+]2CC)C=Cc2ccccc21.[Cl-] | -89.5%
O=C(Cn1cnc(S(=O)(=O)N2CCCC2)c1)Nc1cccc(F)c1 | 14.4%
COc1cccc(NC(=O)NCCCCc2ccccc2)c1 | -0.169%
CCOc1ccc(CN2CCN(Cc3cc4ccccc4o3)CC2CCO)cc1 (stereo not shown) | -82%
COCCCNCCCCOc1ccc(Br)cc1C.O=C(O)C(=O)O | -24%
COc1ccccc1-n1c([S-])c(C(=O)Nc2ccccc2C(F)(F)F)[n+]2ccc(C(=O)NCCO)cc12 | 12.9%
COc1cc(CN(C)CCc2ccccc2)ccc1OCc1ccccc1 | -12.2%
Cc1nn(C)c(Cl)c1CN1CCC(CO)(CCOc2ccccc2)CC1 | -12.9%
Cc1ccc(NS(=O)(=O)c2cc(NC(=O)c3cc4c(s3)CCCC4)ccc2C)c(C)c1 | 7.78%
Cc1ccc(C(=O)N/C(=C/c2ccc(-c3ccc([N+](=O)[O-])cc3)o2)C(=O)NCCCN(C)C)cc1 | -78%
COc1ccc(CCNC(=O)CC(c2ccccc2)c2cccc(C)c2O)cc1OC (stereo not shown) | 6%
Cc1occc1C(=O)NC1CCCN(Cc2ccc(CC(C)C)cc2)C1 (stereo not shown) | 6.64%
Cc1ccnc(NS(=O)(=O)c2ccc(NS(=O)(=O)c3ccc(Br)cc3)cc2)n1 | 16.1%
Cc1c(CCOC(=O)c2ccccc2)sc[n+]1CC(=O)c1ccc(Br)cc1.[Br-] | -82.8%
O=C(c1cc2c([nH]c1=O)CCCC2)N1CCc2c([nH]c3ccccc23)C1c1ccccc1F (stereo not shown) | 7.44%
Cc1ccc(NC(=S)N(CCC(C)C)C(C)c2ccncc2)c(Cl)c1 (stereo not shown) | 10.9%
OC(COC(c1ccccc1)c1ccccc1)CN1CCc2ccccc2C1 (stereo not shown) | -75.3%
O=C(NCC(=O)N1CC=C(c2ccccc2)CC1)c1ccco1 | -50.9%

Compound | hERG current change (%, negative = inhibition) at 1uM
CSc1sc(C(=O)Nc2ccc(F)cc2F)c2c1C=CCC2 | 11.8%
CCOCCCn1c(SC(C(=O)Nc2cc(C)ccc2C)c2ccccc2)nnc1-c1ccc(Cl)cc1 (stereo not shown) | 13.5%
CCOC(=O)c1oc2ccc(S(=O)(=O)Nc3ccc4c(c3)n(C)c(=O)n4C)cc2c1C | 2.26%
CCOC(=O)C1CCN(C2CCN(C(=O)c3oc4c(C)c(C)ccc4c3C)CC2)CC1 | -15.6%
COC(=O)c1[nH]c2ccc(Br)cc2c1NC(=O)C(C)N1CCN(C2CCCCC2)CC1 (stereo not shown) | -82.6%
COc1ccc(CCN(C)Cc2ccc(F)cc2F)cc1OC | -2.08%
CC(C)/C(=N/Nc1ccccc1[N+](=O)[O-])c1ccccc1 | 22.6%
O=C(c1sc2cc(Cl)ccc2c1Cl)N1CCN(CCc2ccccn2)CC1 | -36.6%
CC1(C)CC2(CC(c3ccccc3)Oc3cc(O)ccc32)NC(=O)N1 (stereo not shown) | 10.8%
Cc1ccccc1OCCC(=O)Nc1ccc(F)c(Cl)c1 | 13.7%
O=C(CCN1CCOCC1)Nc1ccc(Br)cc1C(=O)c1ccccc1 | -0.737%
CCOc1cccc2sc(N(CCCN(C)C)C(=O)Cc3ccccc3)nc12.Cl | -83.7%
COc1ccc([N+](=O)[O-])cc1NC(=O)CSCc1ccccc1 | 13.5%
OCCC1CN(Cc2cccn2-c2cccnc2)CCN1Cc1ccc(F)cc1 (stereo not shown) | -21.4%
CS(=O)(=O)Nc1ccc(C2=NN(S(=O)(=O)c3ccc(F)cc3)C(c3ccco3)C2)cc1 (stereo not shown) | -15.6%
CC1(C)CC(=O)C2=C(C1)NC(=S)C(C#N)C21CCCCC1 (stereo not shown) | 10.1%
CCOc1cc(C2c3c(n[nH]c3C)C(=O)N2c2ccc(Br)cc2)ccc1O (stereo not shown) | 10.8%
COc1ccc(OCC(=O)N2CCC3(CC2)CC(=O)c2ccccc2O3)cc1 | -70.2%
Cc1ccccc1S(=O)(=O)N(CC(O)CN1CCCCC1)c1ccccc1 (stereo not shown) | -71.2%
CC(=O)c1cc(C(=O)N2CCCC(CCC(=O)N(C)CCc3ccccn3)C2)cs1 (stereo not shown) | 9.12%
CCOc1ccc(NC(=O)c2c3c(nc4ccccc24)CCC3)cc1 | 10.9%
CCCN1C2CCCC1CC(NC(=S)Nc1cc(C)cc(C)c1)C2 (stereo not shown) | -81.4%

From publication PMC4336329 (PLoS ONE, 2015)
